According to PubChem BioAssay (NCATS):
Inconclusive results are not listed. Activity calls are given as the source filed them. Calls come from the whole dose curve; as a rule, active = well fitted cell-killing curve with a large enough effect; inconclusive = small, poorly fitted or top-dose-only effect, or effect the other way; inactive = flat fitted curve, though single readings scatter.

Assays:
Experiment in all cases: Primary qHTS to identify gynecologic anti-cancer compounds using libraries of approved drugs and bioactive compounds (AID 1345084); note: nearly all actives have a fitted effect of over 55% in size
Details in all cases: Gynecologic cancer cell panel viability, ATPlite luminescence, 48 h; series mostly up to 57.5 µM
PA-1 = test system: PA-1
Outline: (§1)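 ATP-based viability (ATPlite), 1,000 cells/well, 16 h pre-incubation, 48 h compound at 37 C, 5% CO2, 15 min RT before read.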

SKOV3 = test system: SKOV3
Outline: as §1

Tov-21-G = test system: Tov-21-G
Outline: as §1

Tov112D = test system: Tov112D
Outline: as §1
% is set by controls: 0 for no effect and ±100 for the full control effect.

O=C(O[C@H]1[C@H](Oc2ccc(O)cc2CO)O[C@H](CO)[C@@H](O)[C@@H]1O)c1ccccc1
inactive: Potency (PA-1) | Potency (SKOV3) | Potency (Tov-21-G) | Potency (Tov112D)

CC1(C)CC[C@]2(C(=O)O[C@@H]3O[C@H](CO)[C@@H](O)[C@H](O)[C@H]3O)CC[C@]3(C)C(=CCC4[C@@]5(C)CC[C@H](O[C@@H]6O[C@H](C(=O)O)[C@@H](O[C@@H]7O[C@H](CO)[C@@H](O)[C@H](O)[C@H]7O)[C@H](O)[C@H]6O[C@@H]6O[C@H](CO)[C@@H](O)[C@H](O)[C@H]6O)C(C)(C)C5CC[C@]43C)C2C1 (stereo partly drawn)
inactive: activity change, negative = cytotoxicity (PA-1) 18.4% [at 11.6 µM] | activity change, negative = cytotoxicity (SKOV3) 10.3% [at 11.6 µM] | activity change, negative = cytotoxicity (Tov-21-G) -2% [at 11.6 µM] | activity change, negative = cytotoxicity (Tov112D) 6.91% [at 11.6 µM]

O=C(Nc1ccn(Cc2c(F)cccc2C(F)(F)F)n1)c1c(F)cccc1F
inactive: activity change, negative = cytotoxicity (PA-1) 10.8% [at 11.6 µM] | activity change, negative = cytotoxicity (SKOV3) 9.68% [at 11.6 µM] | activity change, negative = cytotoxicity (Tov-21-G) 10.6% [at 11.6 µM] | activity change, negative = cytotoxicity (Tov112D) 3.93% [at 11.6 µM]

C=C1CC[C@@H]2C(C)(C)CCC[C@@]2(C)[C@@H]1CC/C(=C/C(=O)OC)COC(C)=O
inactive: Potency (PA-1) | Potency (SKOV3) | Potency (Tov-21-G) | Potency (Tov112D)

CC(C)C1NC(=O)C2CCCN2C1=O (stereo not drawn)
inactive: Potency (PA-1) | Potency (SKOV3) | Potency (Tov-21-G) | Potency (Tov112D)

CC1(C)CC[C@]2(C(=O)O[C@@H]3O[C@H](CO)[C@@H](O)[C@H](O)[C@H]3O)CC[C@]3(C)C(=CCC4[C@@]5(C)C[C@@H](O)[C@H](O)[C@@](C)(CO)C5[C@H](O)C[C@]43C)C2[C@@H]1O (stereo partly drawn)
inactive: Potency (PA-1) | Potency (SKOV3) | Potency (Tov-21-G) | Potency (Tov112D)

CC(=O)OC12CC(C)C(OC(=O)c3ccccc3)C1/C=C(/C)C(OC(=O)c1ccccc1)CC(=O)C(C)(C)/C=C/C(C)C2=O (stereo not drawn)
inactive: Potency (PA-1) | Potency (SKOV3) | Potency (Tov-21-G) | Potency (Tov112D)

COc1ccc(NC(=O)c2ccc(-c3ccc(C(N)=O)cc3C)cc2)cc1N1CCN(C)CC1
inactive: Potency (PA-1) | Potency (SKOV3) | Potency (Tov-21-G) | Potency (Tov112D)

COc1cc(O)cc2c1C(=O)OC(C)C2 (stereo not drawn)
inactive: Potency (PA-1) | Potency (SKOV3) | Potency (Tov-21-G) | Potency (Tov112D)

CC1(C)CC[C@]2(C(=O)O)[C@H](O)C[C@]3(C)C(=CCC4[C@@]5(C)CC[C@H](O[C@@H]6OC[C@@H](O)[C@H](O)[C@H]6O)[C@@](C)(C(=O)O)C5CC[C@]43C)[C@@H]2C1 (stereo partly drawn)
inactive: Potency (PA-1) | Potency (SKOV3) | Potency (Tov-21-G) | Potency (Tov112D)

COc1cccc(Cn2ncc3c4sc(S(C)=O)cc4n(C)c3c2=O)c1 (stereo not drawn)
inactive: Potency (PA-1) | Potency (SKOV3) | Potency (Tov-21-G) | Potency (Tov112D)

C/C=C1\[C@H](O[C@@H]2O[C@H](CO)[C@@H](O)[C@H](O)[C@H]2O)OC=C(C(=O)OCCc2ccc(O)cc2)[C@H]1CC(=O)OCCc1ccc(O)cc1
inactive: Potency (PA-1) | Potency (SKOV3) | Potency (Tov-21-G) | Potency (Tov112D)

Cc1cc(CO)c(O)c(C(=O)CC2CC(=O)NC(=O)C2)c1
inactive: Potency (PA-1) | Potency (SKOV3) | Potency (Tov-21-G) | Potency (Tov112D)

C[C@H](O)C(O)(C(=O)OCc1ccccc1NC(=O)CCC(N)C(=O)O)[C@H](C)O (stereo partly drawn)
inactive: Potency (PA-1) | Potency (SKOV3) | Potency (Tov-21-G) | Potency (Tov112D)

CC1=C(CO)CC(C(C)C2CCC3C4CC=C5CC(OC6OC(COC7OC(CO)C(O)C(O)C7O)C(O)C(O)C6O)CC(O)C5(C)C4CCC23C)OC1=O (stereo not drawn)
inactive: Potency (PA-1) | Potency (SKOV3) | Potency (Tov-21-G) | Potency (Tov112D)

OC[C@@]1(O)CO[C@H](OC[C@H]2O[C@@H](OC(CCCCc3ccc(O)cc3)CCc3ccc(O)cc3)[C@H](O[C@H]3OC[C@](O)(CO)[C@H]3O)[C@@H](O)[C@@H]2O)[C@@H]1O (stereo partly drawn)
inactive: Potency (PA-1) | Potency (SKOV3) | Potency (Tov-21-G) | Potency (Tov112D)

O=C(OCC1=CC(Cl)C(O)C(OC(=O)c2ccccc2)C1O)c1ccccc1 (stereo not drawn)
inactive: Potency (PA-1) | Potency (SKOV3) | Potency (Tov-21-G) | Potency (Tov112D)

CN1CCN(C2=Nc3ccccc3Nc3ccc(O)cc32)CC1
inactive: Potency (PA-1) | Potency (SKOV3) | Potency (Tov-21-G) | Potency (Tov112D)

COc1cc(/C=C/C(=O)O[C@@H]2C[C@@](O)(C(=O)O)C[C@@H](O)[C@@H]2O)ccc1O
inactive: Potency (PA-1) | Potency (SKOV3) | Potency (Tov-21-G) | Potency (Tov112D)

CC(C(=O)Nc1cc(C#N)ccc1CCCC(=O)O)c1ccc(F)c2ccccc12 (stereo not drawn)
inactive: Potency (PA-1) | Potency (SKOV3) | Potency (Tov-21-G) | Potency (Tov112D)

COc1cc(C(O)C2COC(c3ccc(OC4OC(CO)C(O)C(O)C4O)c(OC)c3)C2CO)ccc1O (stereo not drawn)
inactive: Potency (PA-1) | Potency (SKOV3) | Potency (Tov-21-G) | Potency (Tov112D)

CC(C)=CCC[C@@](C)(O)[C@H]1CC[C@]2(C)[C@@H]1[C@H](O)CC1[C@@]3(C)CC[C@H](O[C@@H]4O[C@H](CO)[C@@H](O)[C@H](O)[C@H]4O[C@@H]4O[C@H](CO)[C@@H](O)[C@H](O)[C@H]4O)C(C)(C)[C@@H]3CC[C@]12C (stereo partly drawn)
inactive: Potency (PA-1) | Potency (SKOV3) | Potency (Tov-21-G) | Potency (Tov112D)
